Laboratory results: PubChem BioAssay (NCATS)
Inconclusive results are not listed. The source made the active and inactive calls. Unless noted, calls come from the whole dose curve; as a rule, active = well fitted curve in the direction sought with a large enough effect; inconclusive = small, poorly fitted or top-dose-only effect, or another doubt; inactive = no such curve, though single readings can be large; an effect the other way counts as inactive or inconclusive.

Columns and labels:
[1] = biological target: Nucleoprotein (Lymphocytic choriomeningitis virus (strain Armstrong)) (UniProt P09992); test: qHTS for Inhibitors of the Functional Ribonucleoprotein Complex (vRNP) of Lymphocytic Choriomeningitis Arenaviruses (LCMV): LCMV Primary Screen - GLuc reporter signal (AID 1347086; calls by dose curve; note: series mostly up to about 57 µM; nearly all actives have a fitted effect of over 70% in size)
[2] = qHTS of pediatric cancer cell lines to identify multiple opportunities for drug repurposing: Primary screen for TC32 cells (AID 1347089); note: nearly all actives have a fitted effect of over 60% in size
How it was run: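 qHTS, TC32, 48 h drug treatment, CellTiter-Glo luminescence as a proxy for metabolically active cells; primary top concentration 46 µM (MIPE 11-pt, NPC 8-pt); confirmatory 11-pt.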

[3] = qHTS of pediatric cancer cell lines to identify multiple opportunities for drug repurposing: Primary screen for DAOY cells (AID 1347090); note: series mostly up to about 46 µM; nearly all actives have a fitted effect of over 55% in size
How it was run: (§1)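 Eight- or eleven-point concentration series, 48 h treatment at 37 degrees C in growth media; readout CellTiter-Glo luminescence. Potency and efficacy were taken from the concentration-response curves.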

[4] = qHTS of pediatric cancer cell lines to identify multiple opportunities for drug repurposing: Primary screen for SJ-GBM2 cells (AID 1347091)
How it was run: as §1

[5] = qHTS of pediatric cancer cell lines to identify multiple opportunities for drug repurposing: Primary screen for A673 cells (AID 1347092); note: nearly all actives have a fitted effect of over 45% in size
How it was run: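 Luminescence from CellTiter-Glo, taken after 15 min at room temperature, served as the proxy for metabolically active cells following 48 h treatment. Both potency and efficacy were taken from curves fitted to the titration data.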

[6] = qHTS of pediatric cancer cell lines to identify multiple opportunities for drug repurposing: Primary screen for SK-N-MC cells (AID 1347093); note: series mostly up to about 46 µM
How it was run: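 Metabolically active cells were quantified by ATP-dependent luminescence (CellTiter-Glo, 15 min at room temperature) following 48 h treatment. Cells had been plated at 500-1,000 per well and settled for 5 h beforehand.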

[7] = qHTS of pediatric cancer cell lines to identify multiple opportunities for drug repurposing: Primary screen for BT-37 cells (AID 1347094); note: series mostly up to about 57 µM
How it was run: (§2)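 Cells plated at 500-1,000/well in growth medium, compounds added after 5 h. MIPE tested at 11 points (from 0.78 nM), NPC at 8 points (from 0.59 nM). CellTiter-Glo luminescence after 48 h; concentration-response curves from primary screen.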

[8] = qHTS of pediatric cancer cell lines to identify multiple opportunities for drug repurposing: Primary screen for NB-EBc1 cells (AID 1347095)
How it was run: as §2

[9] = qHTS of pediatric cancer cell lines to identify multiple opportunities for drug repurposing: Primary screen for U-2 OS cells (AID 1347096); note: nearly all actives have a fitted effect of over 50% in size
How it was run: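 Cells (500-1,000/well) in growth media were settled 5 h at 37 degrees C, then given compounds for 48 h. Viability was read as CellTiter-Glo luminescence. Primary runs used MIPE at 11 points (0.78 nM-46 µM) and NPC at 8 points (0.59 nM-46 µM); follow-ups used 11 points.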

[10] = qHTS of pediatric cancer cell lines to identify multiple opportunities for drug repurposing: Primary screen for Saos-2 cells (AID 1347097); note: nearly all actives have a fitted effect of over 40% in size
How it was run: as §2

Measured: Potency

Chain of Nucleoprotein (Lymphocytic choriomeningitis virus (strain Armstrong)) (P09992 whole entry, looked up): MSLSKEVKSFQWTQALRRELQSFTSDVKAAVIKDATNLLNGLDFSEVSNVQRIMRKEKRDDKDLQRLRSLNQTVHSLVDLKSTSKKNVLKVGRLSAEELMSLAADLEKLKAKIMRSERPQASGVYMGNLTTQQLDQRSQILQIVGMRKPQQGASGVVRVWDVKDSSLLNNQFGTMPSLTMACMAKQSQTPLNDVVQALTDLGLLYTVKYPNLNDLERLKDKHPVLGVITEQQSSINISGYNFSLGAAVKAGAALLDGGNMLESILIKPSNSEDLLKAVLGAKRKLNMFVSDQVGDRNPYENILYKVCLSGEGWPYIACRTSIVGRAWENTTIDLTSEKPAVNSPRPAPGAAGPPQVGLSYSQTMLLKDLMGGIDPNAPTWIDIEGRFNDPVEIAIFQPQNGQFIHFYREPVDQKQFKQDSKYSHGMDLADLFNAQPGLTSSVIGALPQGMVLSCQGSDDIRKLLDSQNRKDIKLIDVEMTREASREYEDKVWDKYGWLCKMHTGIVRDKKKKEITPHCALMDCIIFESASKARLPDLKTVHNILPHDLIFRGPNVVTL

CNCC(=O)c1ccc(O)c(O)c1
inactive: [1] | [2] | [3] | [4] | [5] | [6] | [7] | [8] | [9]

[N-]=[N+]=CC(=O)OC[C@H](N)C(=O)O
inactive: [1] | [2] | [3] | [4] | [5] | [6] | [7] | [8] | [9]

CCOC(=O)CC(SP(=S)(OC)OC)C(=O)OCC (centres undefined)
inactive: [1] | [2] | [3] | [4] | [5] | [6] | [7] | [8] | [9] | [10]

Nc1ccc([As](=O)(O)O)cc1
inactive: [1] | [2] | [3] | [4] | [5] | [6] | [7] | [8] | [9]

CN1CC[C@]23c4c5ccc(O)c4O[C@H]2[C@@H](O)CC[C@H]3[C@H]1C5
inactive: [1] | [2] | [3] | [4] | [5] | [6] | [7] | [8] | [9]

C=CCN1C[C@H](C)N([C@H](c2ccc(C(=O)N(CC)CC)cc2)c2cccc(OC)c2)C[C@H]1C
inactive: [1] | [2] | [3] | [4] | [5] | [6] | [7] | [8] | [9]

CCN[C@@H](C)Cc1cccc(C(F)(F)F)c1
inactive: [1] | [2] | [3] | [4] | [5] | [6] | [7] | [8] | [9]

COc1cccc([C@@]2(O)CCCC[C@@H]2CN(C)C)c1
inactive: [1] | [2] | [3] | [4] | [5] | [6] | [7] | [8] | [9]

CCCOC(=O)c1cncn1C(C)c1ccccc1 (centres undefined)
inactive: [1] | [2] | [3] | [4] | [5] | [6] | [7] | [8] | [9]

NNc1ccccc1
inactive: [1] | [2] | [3] | [4] | [5] | [6] | [7] | [8] | [9]

O=c1[nH]oc2c1CCNC2
inactive: [1] | [2] | [3] | [4] | [5] | [6] | [7] | [8] | [9]

ClCCN1CCCC1
inactive: [1] | [2] | [3] | [4] | [5] | [6] | [7] | [8] | [9]
